BAZ2B block: qHTS Assay for Inhibitors of BAZ2B; Bromodomain adjacent to zinc finger domain protein 2B (Homo sapiens), Q9UIF8; AlphaScreen BAZ2B-H3K14Ac peptide displacement; Potency, µM (highest dose often 114 µM), inactives show top-dose activity change, negative = inhibition, hits mostly inhibitors; actives 4.4% (n = 360,000); AID 504333, 2011; note: % is set by controls: 0 for no effect and ±100 for the full control effect; nearly all actives have a fitted effect of over 60% in size
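Compounds, titrated to a top concentration of 110 uM, were incubated 30 min at room temperature with preformed BAZ2B/acetyl-K14 H3 peptide complex (50 nM each). Proximity signal was measured by AlphaScreen after 20 min with beads.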
12-LOX inh: Primary qHTS assay for inhibitors of human arachidonate 12S-lipoxygenase (ALOX12): Round 2 | purified 12hLO, xylenol orange hydroperoxide absorbance | Potency, µM (titrated, usually from 108 µM), for the others: at the highest dose activity change, negative = inhibition, usual class: inhibitors | actives 1.1% (n = 580,000) | AID 1671190, 2021; note: % is set by controls: 0 for no effect and ±100 for the full control effect
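Purified human 12hLO at 150 nM in 25 mM Hepes, 0.01% Triton X-100, pH 7.0, preincubated 15 min at room temperature with compound. Reaction started with 40 uM arachidonic acid, 30 min at room temperature. Hydroperoxide measured by Fe-xylenol orange, 573/405 nm absorbance ratio.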
JMJD2A Tudor: qHTS Assay for Inhibitors of JMJD2A-Tudor Domain; Potency, µM (top dose mostly 114 µM), inactives show top-dose activity change, negative = inhibition, most hits filed as inhibitors; Lysine-specific demethylase 4A (Homo sapiens), O75164; AlphaScreen JMJD2A-Tudor / H3K4me3 peptide binding; actives 4.4% (n = 390,000); note: % is set by controls: 0 for no effect and ±100 for the full control effect; nearly all actives have a fitted effect of over 50% in size
Target sequence (O75164 whole entry, looked up, the tested form may be a part): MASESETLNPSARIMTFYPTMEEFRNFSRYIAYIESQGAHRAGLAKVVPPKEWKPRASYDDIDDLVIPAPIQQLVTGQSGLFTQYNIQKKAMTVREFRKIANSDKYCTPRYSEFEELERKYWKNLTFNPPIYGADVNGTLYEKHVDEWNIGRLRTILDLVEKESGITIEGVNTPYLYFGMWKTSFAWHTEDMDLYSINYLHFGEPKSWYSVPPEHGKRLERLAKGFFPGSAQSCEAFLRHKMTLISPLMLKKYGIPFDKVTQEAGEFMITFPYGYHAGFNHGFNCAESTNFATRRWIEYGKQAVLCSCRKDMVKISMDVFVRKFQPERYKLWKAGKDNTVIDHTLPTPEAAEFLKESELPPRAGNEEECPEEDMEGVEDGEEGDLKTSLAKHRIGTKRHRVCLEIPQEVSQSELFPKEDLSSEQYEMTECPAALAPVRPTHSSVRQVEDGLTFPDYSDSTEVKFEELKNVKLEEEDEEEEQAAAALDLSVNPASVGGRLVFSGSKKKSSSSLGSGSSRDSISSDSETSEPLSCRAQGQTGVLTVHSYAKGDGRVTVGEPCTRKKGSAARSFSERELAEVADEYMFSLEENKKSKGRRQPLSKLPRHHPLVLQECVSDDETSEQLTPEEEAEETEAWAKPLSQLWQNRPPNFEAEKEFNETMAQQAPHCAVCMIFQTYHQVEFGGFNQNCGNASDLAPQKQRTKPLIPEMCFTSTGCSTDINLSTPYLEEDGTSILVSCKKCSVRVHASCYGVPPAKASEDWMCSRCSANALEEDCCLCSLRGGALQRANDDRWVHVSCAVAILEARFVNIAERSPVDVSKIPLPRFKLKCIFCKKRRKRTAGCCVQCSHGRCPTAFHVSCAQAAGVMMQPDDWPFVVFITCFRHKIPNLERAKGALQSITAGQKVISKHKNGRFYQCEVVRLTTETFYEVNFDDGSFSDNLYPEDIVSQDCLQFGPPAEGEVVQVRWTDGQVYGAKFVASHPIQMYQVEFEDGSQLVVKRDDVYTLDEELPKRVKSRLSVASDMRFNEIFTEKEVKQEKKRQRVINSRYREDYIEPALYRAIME
G9a inh: qHTS Assay for Inhibitors of Histone Lysine Methyltransferase G9a; G9a H3K9 monomethylation, AlphaScreen, 2 h; actives 8.8% (n = 350,000); Potency, µM (top dose mostly 102 µM), without a hit: at the highest dose activity, negative = inhibition, actives largely listed as inhibitors; note: % is set by controls: 0 for no effect and ±100 for the full control effect; nearly all actives have a fitted effect of over 75% in size
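Signal arises when biotinylated H3K9 peptide, once monomethylated, bridges streptavidin donor and antibody-captured acceptor beads. Enzyme at 20 nM was preincubated 15 min with test compounds; peptide 500 nM and SAM 20 uM then reacted for 2 h.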
HP1b binding inh: HTS for Inhibitors of HP1-beta Chromodomain Interactions with Methylated Histone Tails. Chromobox protein homolog 1 (Homo sapiens), P83916. AlphaScreen HP1-beta / biotin-H3K9me3 peptide binding. Potency, µM (doses to about 114 µM), for the others: at the highest dose activity change, negative = inhibition, hits mostly inhibitors. actives 0.56% (n = 390,000). AID 540317, 2011; note: nearly all actives have a fitted effect of over 70% in size
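Compound inhibition of the preformed complex between 50 nM HP1-beta and 50 nM biotinylated H3K9me3 peptide was read by AlphaScreen. Buffer was PBS pH 7.4 with 0.01% Tween-20. Incubations ran 30 min at room temperature, with 10 ug/mL donor/acceptor beads.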
PLK1 PBD inh: qHTS for Inhibitors of PLK1-PDB (polo-like kinase 1 - polo-box domain): Primary Screen; Serine/threonine-protein kinase PLK1 (Homo sapiens), P53350; Plk1 PBD binding of FITC phosphopeptide, fluorescence polarization; Potency, µM, for inactives: max response, negative = inhibition, actives largely listed as inhibitors; actives 2.8% (n = 360,000); AID 720504, 2013; note: series mostly up to about 57 µM; % is set by controls: 0 for no effect and ±100 for the full control effect; nearly all actives have a fitted effect of over 65% in size
The depositor's hits bear a star; ? = inconclusive; . = no result shown; ! = a repeat was not active; [ ] = dose if it differs, or a comment. Only some compounds are listed: those with a hit (about 9% of all), similar ones and a draw of the others. Calls come from the whole dose curve; as a rule, active = well fitted curve in the direction sought with a large enough effect; inconclusive = small, poorly fitted or top-dose-only effect, or another doubt; inactive = no such curve, though single readings can be large; an effect the other way counts as inactive or inconclusive. Potency is the fitted concentration of half-maximal effect.

SMILES | BAZ2B block | 12-LOX inh | JMJD2A Tudor | G9a inh | HP1b binding inh | PLK1 PBD inh
CCN(CC)c1ccc(NS(=O)(=O)c2ccc3c(c2)CCCN3C(C)=O)c(C)c1 | 40µM* | 3% | 50µM* | 11µM* | -5%[57 µM] | .
O=C(Nc1ccc(-n2cccn2)cc1)C1CCN(Cc2ccccn2)CC1 | ? | ? | 22µM* | 35µM* | 21% | -4%
CCc1nc2c(OCc3ccc(Cl)cc3)cccn2c1N(C=O)Cc1ccccc1 | . | ? | . | . | . | -5%
O=C(CSc1n[nH]c(=O)[nH]c1=O)N/N=C/C=C\c1ccccc1 | . | -5% | -20%[11.4 µM] | 8% | -6% | 24µM*
Cc1nn(CCOc2ccccc2Cl)c(C)c1[N+](=O)[O-] | 4% | 23% | -8% | 50µM* | 10% | -13%
Cc1ccsc1C=Nc1ccc(O)cc1 | 40µM* | . | 79µM* | 13µM* | ? | ?
COc1ccc(S(=O)(=O)N2CCCCC2)cc1 | 10% | 8% | -4% | 25%[59 µM] | 37% | -3%
COCCCN1CCc2[nH]c(=S)[nH]c(=O)c2C1 | -37% | -6% | ? | 35µM* | 13% | -13%
COc1cccc(C(=O)N2CCCC(Nc3ccc(C)c(C)c3)C2)c1 (stereo not drawn) | ? | ? | ? | 22µM* | 5% | 1%
CCOc1ccc(-n2c(SCC(=O)Nc3cc(C)on3)nc3c([nH]c4ccccc43)c2=O)cc1 | -1% | ? | -9% | 1%[59 µM] | 36% | -1%
O=C(NCCCn1ccnc1)C(=O)NCC1OCCN1S(=O)(=O)c1ccc2c(c1)OCCO2 (stereo not drawn) | 40µM* | 46% | ? | . | 1% | 0%
NC(=O)c1cc2ccc(O)cc2oc1=Nc1ccccc1 | ? | 0% | 1%[11.4 µM] | -19% | -5% | 15µM*
CC1CCc2c(sc(NC(=O)c3c([N+](=O)[O-])cnn3C)c2C(N)=O)C1 (stereo not drawn) | -5% | -5% | -6% | 3% | 33% | 2%
CCCCNS(=O)(=O)CCNCc1ccc(OC)cc1 | . | ? | -27% | . | 35% | -4%
NC(=O)c1cc2ccccc2oc1=NCc1ccccc1 | -33% | ? | ? | 1% | 11% | -7%
Cc1ccc(S(=O)(=O)NC2=C(N3CCN(Cc4ccccc4)CC3)C(=O)c3ccccc3C2=O)cc1 | 7.9µM* | ? | 7.1µM* | 7.1µM* | 8.9µM* | -3%
CC1=C(C(=O)N2CCOCC2)CC(CC(=O)NC2CCCC2)C(=O)N1CCCN1CCCC1=O (stereo not drawn) | . | -8% | . | . | . | -5%
O=C(NCc1ccc(F)cc1)C1COC2(CCN(C(=O)c3ccco3)CC2)N1C(=O)c1ccccc1 (stereo not drawn) | . | 3% | . | . | . | .
COCC(=O)NC(c1ccccc1)c1ccccc1 | 2% | 13% | -1% | 23%[59 µM] | 58% | -3%
O=C(Nc1ccc(NC(=S)NC(=O)c2cccs2)cc1)c1ccco1 | -31% | ? | -23% | 50µM* | 18% | -8%
CC1Cc2ccccc2N1C(=O)CN1CCN(S(=O)(=O)c2ccc3c(c2)OCCCO3)CC1 (stereo not drawn) | . | -5% | . | . | . | -18%
NC(=S)Cc1nc2n(n1)Cc1ccccc1-2 | -23% | ? | 25µM* | 4µM* | -14% | ?
Cc1ccc(-c2nc3ccccc3c(=O)n2-c2c(C)n(C)n(-c3ccccc3)c2=O)cc1 | 4% | 33% | -7% | . | 12% | -5%
Cc1cc(C)c(OCCCNC2CCCC2)c(Br)c1 | ? | ? | 79µM* | . | 6% | 1%
COC(=O)C1=C(C)NC(=S)NC1c1ccc(-c2cccc(Cl)c2)o1 (stereo not drawn) | ? | -12% | 3% | 10µM* | 50% | -4%
SMILES | BAZ2B block | 12-LOX inh | JMJD2A Tudor | G9a inh | HP1b binding inh | PLK1 PBD inh
CN(c1ccccc1)S(=O)(=O)c1ccc(NC(=O)c2nc(S(C)(=O)=O)ncc2Cl)cc1 | -26% | ? | ? | 11µM* | 2% | 17µM*
Cc1ccc(/C=C/C(=O)NCc2cccs2)o1 | ? | -1% | ? | 13µM* | ? | -14%
COc1ccc(-c2ccc3ccccc3n2)cc1 | -8% | 0% | -3% | 36%[12.7 µM] | 50% | -8%
O=c1c2c(nc3c(-c4ccccc4)c[nH]n13)CCC2 | -2% | 3% | -10% | -7%[59 µM] | 20% | -12%
CN1OC(C)(CC(=O)NCc2ccccc2)N=C1c1ccccc1Cl (stereo not drawn) | . | 10% | . | . | . | .
COc1ccc(/C(O)=C2/C(=O)C(=O)N(CCCC(=O)O)C2c2ccc(OC)c(OC)c2)cc1 (stereo not drawn) | 4% | ? | -10% | -2%[0.0925 µM] | 8% | 1%
CCCCCCC12C(=Cc3cc4c(cc31)OCCO4)c1cc(OC)c(OC)cc1C(CC(=O)OC)N2C(=O)OC (stereo not drawn) | . | -23% | . | . | . | .
COc1cccc(C2/C(=C(/O)c3ccccc3)C(=O)C(=O)N2CCCC(=O)O)c1 (stereo not drawn) | ? | 46% | 50µM* | ? | 5% | -14%
NC(=O)N1CCN(CCCN2c3ccccc3Sc3cc(Cl)ccc32)CC1 | . | ? | . | . | . | -3%
CCOC(=O)C(=Cc1ccc(-n2ccnc2)cc1)C(=O)OCC | ? | -12% | -15% | 45µM* | 34% | ?
COc1ccc(N)cc1S(=O)(=O)Nc1ccccc1Cl | -32% | -11% | -17% | . | -10% | -9%
Cn1ccnc1SCc1ccc(Cl)cc1Cl | -13% | 4% | ? | 8.9µM* | 8% | -3%
NNC(=O)c1ccc(-c2cccc([N+](=O)[O-])c2)o1 | . | 339% | -21% | -2% | 34% | 7%
COc1ccc(OCC(=O)Nc2ccccc2-c2ccccc2)cc1 | -16% | 15% | 20% | 0% | 68% | -11%
O=C(O)c1cccc(N2C(=O)C3CC=CCC3C2=O)c1 (stereo not drawn) | 1% | -14% | -14% | 6%[59 µM] | 27% | -6%
Cc1cccc(CSc2ncccc2C(=O)O)c1 | -28% | ? | 50µM* | 11µM* | 42% | -1%
C=C(C)C[C@H]1CC=C[C@H](CC(=C)C)[N+]1(C)C | . | 18µM* | . | . | . | .
CN(CC(=O)Nc1ccccc1Br)C(=O)c1sccc1-c1ccccc1 | -7% | 381% | -8% | -10%[12.7 µM] | 30% | -10%
COc1ccc(CCCc2n[nH]c(=S)o2)cc1C | -23% | ? | -10% | 8.9µM* | 51% | -2%
Cc1ccc2[nH]c(=S)cc(C)c2c1 | 4% | ? | -14% | -24%[59 µM] | 37% | 6µM*
CCCCc1nn(CC(=O)N2CCCCCC2)c(=O)n1Cc1ccccc1 | . | 43% | . | . | . | .
Fc1ccccc1N1CCN(C(c2ccncc2)c2nnnn2C2CCCC2)CC1 (stereo not drawn) | 0% | -7% | -18% | 32µM* | 41% | -12%
